Test results reported in PubChem BioAssay AID504333 (National Center for Advancing Translational Sciences (NCATS), 2011).
Among all 360,000 compounds or so, about 16,000 (4.4%) were called active. Where a call stands in place of a potency, no number is given. Not shown: some 9% with an inconclusive outcome. This excerpt belongs to a sample that is enriched for actives. Unmarked numbers belong to inactive results. The call rests on the fitted dose curve; in most records, active means well fitted inhibition curve with a large enough effect; inconclusive means small, poorly fitted or top-dose-only effect; inactive means no such curve, though single readings can be large or run the other way.

target: Bromodomain adjacent to zinc finger domain protein 2B (Homo sapiens) (UniProt Q9UIF8); assay: qHTS Assay for Inhibitors of BAZ2B; conditions: AlphaScreen BAZ2B-H3K14Ac peptide displacement; series mostly up to 114 µM; further: nearly all actives have a fitted effect of over 60% in size
Sequence (Q9UIF8 whole entry, looked up, the tested form may be a part): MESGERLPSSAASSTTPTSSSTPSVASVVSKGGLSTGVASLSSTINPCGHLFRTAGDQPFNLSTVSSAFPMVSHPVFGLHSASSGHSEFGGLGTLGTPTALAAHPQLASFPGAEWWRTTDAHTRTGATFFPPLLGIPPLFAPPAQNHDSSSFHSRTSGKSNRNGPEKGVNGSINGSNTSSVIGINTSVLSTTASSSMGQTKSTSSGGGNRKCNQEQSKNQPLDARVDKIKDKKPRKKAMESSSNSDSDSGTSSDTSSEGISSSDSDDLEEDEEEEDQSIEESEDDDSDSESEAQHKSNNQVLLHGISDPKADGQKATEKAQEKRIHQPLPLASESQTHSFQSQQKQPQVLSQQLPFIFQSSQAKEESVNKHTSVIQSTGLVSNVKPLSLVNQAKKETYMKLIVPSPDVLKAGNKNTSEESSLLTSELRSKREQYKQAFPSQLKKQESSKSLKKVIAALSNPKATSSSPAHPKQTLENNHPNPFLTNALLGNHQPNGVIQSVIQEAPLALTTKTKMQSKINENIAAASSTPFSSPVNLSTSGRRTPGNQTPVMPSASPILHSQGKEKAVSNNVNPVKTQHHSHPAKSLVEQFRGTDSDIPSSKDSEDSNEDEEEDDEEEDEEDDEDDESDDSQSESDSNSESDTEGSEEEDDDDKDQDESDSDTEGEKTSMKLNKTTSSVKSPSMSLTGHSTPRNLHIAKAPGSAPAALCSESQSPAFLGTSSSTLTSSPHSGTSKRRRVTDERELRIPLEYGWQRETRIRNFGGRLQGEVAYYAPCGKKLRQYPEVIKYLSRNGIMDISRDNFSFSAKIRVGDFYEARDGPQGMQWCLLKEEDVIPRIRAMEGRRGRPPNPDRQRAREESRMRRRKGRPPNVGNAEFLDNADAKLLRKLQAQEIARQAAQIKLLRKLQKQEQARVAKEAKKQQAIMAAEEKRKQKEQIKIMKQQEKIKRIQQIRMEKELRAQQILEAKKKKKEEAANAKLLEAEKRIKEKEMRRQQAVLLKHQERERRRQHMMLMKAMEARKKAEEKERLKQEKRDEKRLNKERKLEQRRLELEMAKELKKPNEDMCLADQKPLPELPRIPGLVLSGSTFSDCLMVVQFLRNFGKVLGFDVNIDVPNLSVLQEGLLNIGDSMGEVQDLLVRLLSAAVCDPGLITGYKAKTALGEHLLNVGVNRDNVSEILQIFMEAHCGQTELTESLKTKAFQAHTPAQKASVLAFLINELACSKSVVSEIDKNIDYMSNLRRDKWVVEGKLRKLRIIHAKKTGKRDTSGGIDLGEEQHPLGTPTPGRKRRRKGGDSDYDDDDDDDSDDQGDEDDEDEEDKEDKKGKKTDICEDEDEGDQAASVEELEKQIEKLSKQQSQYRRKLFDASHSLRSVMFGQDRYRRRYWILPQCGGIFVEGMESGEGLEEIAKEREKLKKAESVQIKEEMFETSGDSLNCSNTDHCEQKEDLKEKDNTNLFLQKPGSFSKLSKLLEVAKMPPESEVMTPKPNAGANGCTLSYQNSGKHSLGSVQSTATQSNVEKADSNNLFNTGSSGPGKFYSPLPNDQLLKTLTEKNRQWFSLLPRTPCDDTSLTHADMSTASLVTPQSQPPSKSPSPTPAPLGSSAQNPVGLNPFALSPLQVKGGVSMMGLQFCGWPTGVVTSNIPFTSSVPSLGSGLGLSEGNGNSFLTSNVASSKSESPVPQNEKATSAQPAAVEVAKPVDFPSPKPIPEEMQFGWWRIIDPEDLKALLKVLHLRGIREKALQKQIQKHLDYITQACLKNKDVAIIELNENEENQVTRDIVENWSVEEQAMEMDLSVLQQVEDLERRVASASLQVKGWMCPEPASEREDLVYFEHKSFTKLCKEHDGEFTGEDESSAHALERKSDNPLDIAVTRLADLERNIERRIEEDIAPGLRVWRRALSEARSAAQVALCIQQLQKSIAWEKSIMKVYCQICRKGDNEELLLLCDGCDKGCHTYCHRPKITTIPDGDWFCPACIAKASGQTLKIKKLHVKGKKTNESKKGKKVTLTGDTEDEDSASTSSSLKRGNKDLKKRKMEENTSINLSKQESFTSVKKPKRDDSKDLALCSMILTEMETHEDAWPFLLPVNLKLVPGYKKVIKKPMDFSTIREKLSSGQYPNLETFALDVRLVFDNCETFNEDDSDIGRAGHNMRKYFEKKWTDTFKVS
Method in brief: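 AlphaScreen displacement of biotin-H3(5-23)K14Ac peptide (50 nM final) from BAZ2B (50 nM final) in PBS pH 7.4, 0.01% Tween-20; complex preformed 30 min RT, then compounds (top 110 uM) 30 min RT, beads 20 min dark.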
Potency means the concentration at half of the fitted maximal effect.

SMILES	Potency	activity change, negative = inhibition
O=C1C(Cc2ccc(O)cc2)NC(=S)N1Cc1ccccc1 (stereo not given)	inactive	
CC(=O)c1ccc(NC(=O)c2nc3nc(C)cc(C(F)F)n3n2)cc1	inactive	
O=C1c2ccccc2C(=O)c2c1cccc2N1CCN(Cc2ccccc2)CC1	5.01 µM (active)	
CC(=O)N1CCN(c2ccc(NCc3ccc(C(C)C)cc3)cc2)CC1	35.5 µM (active)	
CCOC(=O)C1CCN(c2nc3c(S(=O)(=O)c4ccc(CC)cc4)nnn3c3ccc(Cl)cc23)CC1	inactive	
Cc1ccc(OCc2nc(C#N)c(N3CCCC3)o2)cc1	inactive	
COc1ccc(OC)c2[nH]c(=O)c(CCNC(=O)C(=O)c3c[nH]c4ccccc34)cc12	56.2 µM (active)	
O=C(c1cccc([N+](=O)[O-])c1)N1CCN(Cc2ccccc2)CC1	inactive	
Oc1c(Cl)cc(Cl)c(Cl)c1Cc1c(O)c(Cl)cc(Cl)c1Cl	50.1 µM (active)	
COc1ccc(OC)c(NC(=O)CSC2=Nc3ccccc3C3=NC(CC(=O)NCCc4ccccc4)C(=O)N23)c1 (stereo not given)	inactive	
COc1ccc(C)cc1NC(=O)NCc1ccccn1	inactive	
COC(=O)Cc1ccc(NC(=S)NCc2ccco2)cc1	inactive	
Cc1cc2[nH]ncc2cc1NC(=S)NC(=O)c1ccccc1	inactive	
Cc1oc2ncnc(N3CCOCC3)c2c1C(=O)NCCc1ccccc1	inactive	
O=C(CNCc1ccco1)Nc1cc(S(=O)(=O)N2CCOCC2)ccc1N1CCCC1	50.1 µM (active)	
O=C(CC(=O)N/N=C\c1ccc(F)cc1)NCCc1ccccc1	inactive	
Cc1cc(C)c2oc(C(=O)Nc3c(C(=O)Nc4ccccc4)oc4ccccc34)cc(=O)c2c1	inactive	
COc1ccc(CCNC(=O)CCCCn2c(=O)c3ccccc3n(Cc3ccccc3)c2=O)cc1OC	inactive	
C=C(C)C(=O)Nc1cccc(C2=NOC3(C2)C[C@H](C(N)=O)N(C(=O)C(c2ccccc2)c2ccccc2)C3)c1 (stereo not given in full)	25.1 µM (active)	
COc1cccc(N2CCN(S(=O)(=O)c3cc(Br)cc4c3N(C(=O)C3CC3)CC4)CC2)c1	inactive	
Cc1ccc(Nc2cc(C)nc3c(C)ccc([N+](=O)[O-])c23)cc1	10 µM (active)	
COc1ccccc1C(=O)Nc1c(C(=O)Nc2ccc(C)cc2)oc2ccccc12	inactive	
COc1ccc(CNC(=O)CSc2nc3ccccc3nc2Cc2ccccc2)cc1	inactive	
CCOc1ccccc1NC(=O)Cn1c2ncccc2c(=O)n1-c1ccc(C)c(C)c1	inactive	
Cc1cc2c(cc3c(SCc4cccc(Cl)c4)nnc(C)n32)o1	25.1 µM (active)	

SMILES	Potency	activity change, negative = inhibition
CCN(CC)C(=O)CSc1nc2cc3c(cc2c(=O)n1CCCC(=O)NCc1ccc2c(c1)OCO2)OCO3	inactive	
O=C(c1ccc(C(F)(F)F)cc1)N1CCC(c2nc(-c3ccc(S(=O)(=O)N4CCCC4)cc3)no2)CC1	inactive	
CCOC(=O)c1c(NC(=O)CSc2nccc(=O)[nH]2)sc(C)c1C	inactive	
Cc1ccc(C2C=C(c3ccc(Cl)cc3)Nc3nc(NC(=O)CCC(=O)O)nn32)cc1 (stereo not given)	79.4 µM (active)	
Cc1cccc(CC(=O)Nc2cccc(-c3cn4cccnc4n3)c2)c1	inactive	
CNc1ccc(-c2nc(-c3ccccc3C)no2)cc1[N+](=O)[O-]	inactive	
COc1ccc(Cl)cc1S(=O)(=O)N1CCN(CC(=O)C(C)(C)C)CC1	inactive	
O=C(Cn1ncc2c3ccccc3n(Cc3ccccc3)c2c1=O)NC1CCCCCC1	inactive	
CCOC(=O)C1CCN(C(c2ccc(F)cc2)c2sc3nc(-c4ccco4)nn3c2O)CC1 (stereo not given)	inactive	
CCc1cc2c(cc3c(=O)n(CC(=O)N4CCN(c5cc(Cl)ccc5C)CC4)ncn32)s1	inactive	
O=C(CCCOc1ccccc1)Nc1cccc(C(=O)O)c1	inactive	
CN(C)[C@@H]1C(=O)C(C(N)=O)=C(O)[C@@]2(O)C(=O)C3=C(O)c4c(O)ccc(Cl)c4[C@@H](O)[C@H]3C[C@@H]12	10 µM (active)	
C/C(=C\C(=O)c1ccccc1)Nc1cccc(O)c1	50.1 µM (active)	
Cc1cccc(N2CCN(C(=O)Cn3ncc4c5ccccc5n(C)c4c3=O)CC2C)c1 (stereo not given)	inactive	
COc1ccc(C(=O)Nc2ccccc2C(=O)N2CCN(c3ccccc3)CC2)cc1	inactive	
Cc1cccc(C)c1-n1ncc(C(=O)NCCCN2CCCCC2)c1C1CCN(C(=O)OC(C)(C)C)CC1	inactive	
CC1CCCN(c2csc3ccc(F)cc3c2=O)C1 (stereo not given)	inactive	
CC(=O)Nc1cccc(-c2csc(Nc3cccc(C)n3)n2)c1	inactive	
CCOc1ccc(NC(=O)c2c(NC(=O)Cc3ccccc3)sc3c2CCC(C)C3)cc1 (stereo not given)	inactive	
CN1CCN(c2ccc(NC(=O)c3ccccc3)cc2)CC1	inactive	
COc1ccc(N2CCN(S(=O)(=O)CCNC(=O)C(c3ccccc3)c3ccccc3)CC2)cc1	inactive	
COc1ccc(-c2csc(NC(=O)COC(=O)c3ccc(Br)o3)n2)cc1	inactive	
CCN(C(=O)Cc1nc(N)n[nH]1)C1(C(=O)Nc2ccccc2)CCCCC1	20 µM (active)	
COC(=O)c1ccc(/C=N/NC(=O)C(=O)N2CCCCCC2)cc1	inactive	
Cc1ccc(CNC(=O)CSC2=Nc3ccccc3C3=NC(C)C(=O)N23)cc1 (stereo not given)	inactive	

SMILES	Potency	activity change, negative = inhibition
O=c1[nH]c(NCCO)nnc1Cc1ccc(Cl)cc1	inactive	
COc1ccccc1CNC(=O)CCn1c(=O)c2ccccc2n(CC(=O)Nc2cccc(Cl)c2)c1=O	79.4 µM (active)	
COc1ccc(Br)cc1/C=N/NC(=O)c1cccc(S(=O)(=O)N2CCOCC2)c1	inactive	
Cc1ccc(NC(=O)CN2C(=O)CC(C)Sc3ccccc32)c(C)c1 (stereo not given)	inactive	
CCn1c(=O)cc(OCC(=O)Nc2cc(Cl)c(OC)cc2OC)c2ccccc21	inactive	
CN1C=CC=C/C1=C1\SC(=S)N(Cc2ccccc2)C1=O	50.1 µM (active)	
CC(C)(C)c1ccc(S(=O)(=O)Nc2ccc(O)c(Sc3nc4ccccc4s3)c2)cc1	inactive	
Cc1ccc(Nc2nc(C)cc(C)c2C(N)=O)cc1	inactive	
Cc1ccc(C(=O)Nc2ccc3c(c2)OCO3)cc1S(=O)(=O)N1CCCCC1	inactive	
COc1cc(OC)cc(C(=O)Nc2cc3nn(-c4ccccc4)nc3cc2Cl)c1	inactive	
COc1ccc(N2C(=O)CSC23C(=O)N(Cc2cccc(F)c2)c2ccccc23)cc1Cl (stereo not given)	inactive	
C/C(=N\NC(=O)c1ccccc1F)c1ccccn1	20 µM (active)	
CCOC(=O)C1CCN(C(=O)/C=C/c2cc(OC)c(OC)c(OC)c2)CC1	inactive	
CC(C)C(c1nnnn1Cc1ccccc1)N1CCC(C(N)=O)CC1 (stereo not given)	inactive	
Cc1ccccc1Nc1nc(N)nc(CSc2ccccc2)n1	inactive	
COc1cc(/C=C2/SC(=S)N(Cc3ccccc3)C2=O)cc(OC)c1O	12.6 µM (active)	
COc1cc(Cl)c(C)cc1NC(=O)CCc1nc2cccnc2n1Cc1cccs1	inactive	
CC(Nc1ccc(-c2nc(-c3ccco3)no2)cc1[N+](=O)[O-])c1ccccc1 (stereo not given)	79.4 µM (active)	
Cc1cc2oc(C(=O)N(Cc3ccc(Cl)cc3)Cc3ccco3)c(C)c2cc1Cl	inactive	
COc1c(O)cc2oc(-c3ccc(O)c(O)c3)cc(=O)c2c1O	50.1 µM (active)	
S=c1[nH]nc(-c2cccs2)n1/N=C/c1cccs1	inactive	
S=C(c1ccc(-c2ccccc2)o1)N1CCCCC1	35.5 µM (active)	
CCc1cccc(C)c1NS(=O)(=O)c1ccc(-c2cc(C)no2)s1	inactive	
O=C(Nc1cccnc1)c1ccc(Cl)cc1[N+](=O)[O-]	inactive	
COc1ccc(NC(=O)c2ccc3oc(=O)c(S(=O)(=O)c4ccc(F)cc4)cc3c2)c(OC)c1	inactive	

SMILES	Potency	activity change, negative = inhibition
COc1cccc(NC(=O)CN(C)C(=O)/C=C/c2cn(-c3ccccc3)nc2-c2cccs2)c1	inactive	
COc1ccccc1N1CCN(C(=O)c2c(-c3c(Cl)cccc3Cl)noc2C)CC1	inactive	
Cc1nn(CC(=O)N/N=C/c2ccc(F)cc2)c(C)c1[N+](=O)[O-]	inactive	
Cc1ccc(Cl)cc1NC(=O)COC(=O)CC(C)(C)C	inactive	
COc1cccc(OC)c1C(=O)N1CCN(Cc2cccnc2)CC1	50.1 µM (active)	
COc1ccc(-c2nn3c(=O)cc(CN4CCN(C(=O)c5ccc(OC)c(OC)c5)CC4)nc3s2)cc1	inactive	
O=C(O)CCC(=O)NCc1ccc2[nH]c3c(c2c1)CCCC3	inactive	
O=C(Cc1ccc(S(=O)(=O)N2CCCC2)s1)NC1CCCCCC1	50.1 µM (active)	
Cn1c(SCC(=O)N2CCCc3ccccc32)ncc(C(=O)Nc2ccc(F)cc2)c1=O	inactive	
COc1ccc(CCNC(=O)C(=O)NCC(c2ccco2)S(=O)(=O)c2cccs2)cc1OC (stereo not given)	inactive	
O=C(NCCNc1ccccc1[N+](=O)[O-])c1ccccc1F		8.95% [at 0.457 µM]
COc1ccc(NC(C)=O)cc1NC(=O)CN1CCN(c2ccc(F)cc2)CC1	inactive	
Cc1ccc(C(C)C)cc1OCC(=O)Nc1ccccc1N1CCCC1	inactive	
O=C(CSc1nccn1Cc1ccc(Cl)cc1)NCc1ccccc1	inactive	
O=C(NCCCO)C(=O)Nc1c2c(nn1-c1ccccc1)CSC2	inactive	
Cc1ccc(CSc2nc3ccsc3c(=O)n2CCC(C)C)cc1	inactive	
CN(C)CCCNC(=S)NCc1ccc(Cl)cc1	inactive	
CN(C)S(=O)(=O)N1CCN(c2ccc([N+](=O)[O-])cc2)CC1	inactive	
Cc1c(CCC(=O)O)c(=O)oc2cc(OCc3ccc(Br)cc3)ccc12	inactive	
CC(=O)c1ccc(NS(=O)(=O)c2ccc(-c3cc(C)no3)s2)cc1	inactive	
CC(C)NC(=O)C1CCC(Cn2c(=O)c3sccc3n(Cc3ccc(F)cc3)c2=O)CC1 (stereo not given)	inactive	
Cc1c(Cl)cccc1NC(=O)C1CCCN(C(=O)c2cnn(-c3ccccc3)c2-n2cccc2)C1 (stereo not given)	inactive	
CCc1cc2c(cc(C(=O)OC)n2Cc2nc(-c3ccc(C)cc3)oc2C)s1	inactive	
Cc1cc2n(n1)C(c1cc(C(C)(C)C)c(O)cc1O)Nc1ccccc1-2 (stereo not given)	inactive	
CC(C)(C)c1ccc(OCC(=O)N2CCC(c3nc4ccccc4s3)CC2)cc1	inactive	
